According to PubChem BioAssay (Tox21):
Records with an inconclusive call do not appear. Unmarked numbers belong to inactive results. The source made the active and inactive calls. The call rests on the fitted dose curve; in most records, active means well fitted activation curve with a large enough effect in the repeat runs; inconclusive means weak or mixed curves; inactive means flat fitted curve, though single readings scatter.

assay: A CellTox Green Cytotoxicity Assay to monitor cytotoxicity in HepG2 cells - 32 hour (AID 1224883); settings: CellTox Green fluorescence; series mostly up to 76.8 µM; cytotoxicity increase: at the top concentration; further: nearly all actives have a fitted effect of over 50% in size
In short: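 Real-time, homogeneous cytotoxicity readout: dead-cell DNA staining by CellTox Green in HepG2 monolayers, fluorescence measured at timed intervals up to 40 h of continuous compound exposure.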
On the % scale 0 is the no-effect control and ±100 the full control effect; potency means the concentration at half of the fitted maximal effect.

Q: Which “cytotoxicity increase” value does the source give for `c1ccc(-c2ccc(C(c3ccccc3)n3ccnc3)cc2)cc1` (stereo unspecified) here?
A: 4.72% [at 35.3 µM]

Q: Which Potency does the source give for `CN(C/C=C/c1ccccc1)Cc1cccc2ccccc12` here?
A: 23.9 µM (active)

Q: Which “cytotoxicity increase” value does the source give for `CC(C)c1ccc2sc3ccccc3c(=O)c2c1` here?
A: 33.2%

Q: For `C1=CCCC1`, which “cytotoxicity increase” value is on record?
A: -12.8%

Q: With `CC(C)=NNC(N)=S` as the molecule, how does the “cytotoxicity increase” value read?
A: -6.76%

Q: Which “cytotoxicity increase” value does the source give for `CCC(=O)OC/C=C(\C)CCC=C(C)C` here?
A: 7.57%
